Measured values reported in PubChem BioAssay (Tox21).
A number with no mark means an inactive call. Records with an inconclusive call do not appear. Where a call stands in place of a potency, no number is given. Active and inactive are the calls of the source. Unless noted, calls come from the whole dose curve; as a rule, active = well fitted curve in the direction sought with a large enough effect in the repeat runs; inconclusive = weak or mixed curves; inactive = no such curve, though single readings can be large; an effect the other way counts as inactive or inconclusive.

Assays:
[1] = qHTS assay to identify small molecule agonists of the constitutive androstane receptor (CAR) signaling pathway - cell viability counter screen (AID 1224836); note: nearly all actives have a fitted effect of over 45% in size
Method in brief: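 Counter screen multiplexed with the CAR reporter readout: HepG2 cells co-transfected with hCAR and the CYP2B6-2.2kb construct receive a 15-concentration compound series and 0.75 uM PK11195 (final), then CellTiter-Fluor fluorescence is read after 23 h.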

[2] = qHTS assay to identify small molecule antagonists of the constitutive androstane receptor (CAR) signaling pathway - cell viability counter screen (AID 1224837); note: nearly all actives have a fitted effect of over 45% in size
Method in brief: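 Viability was measured with CellTiter-Fluor in a HepG2 line carrying stably transfected hCAR and a CYP2B6-2.2kb construct. Cells were exposed for 23 hr at 37 C to 15 compound concentrations with 50 nM CITCO as agonist.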

[3] = target: Nuclear receptor subfamily 1 group I member 3 (Homo sapiens) (UniProt Q14994); experiment: qHTS assay to identify small molecule antagonists of the constitutive androstane receptor (CAR) signaling pathway (AID 1224838);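 note: HepG2 cells stably expressing hCAR with CYP2B6 luciferase reporter stimulated by CITCO; nearly all actives have a fitted effect of over 40% in size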
Sequence of Nuclear receptor subfamily 1 group I member 3 (Homo sapiens) (Q14994 whole entry, looked up): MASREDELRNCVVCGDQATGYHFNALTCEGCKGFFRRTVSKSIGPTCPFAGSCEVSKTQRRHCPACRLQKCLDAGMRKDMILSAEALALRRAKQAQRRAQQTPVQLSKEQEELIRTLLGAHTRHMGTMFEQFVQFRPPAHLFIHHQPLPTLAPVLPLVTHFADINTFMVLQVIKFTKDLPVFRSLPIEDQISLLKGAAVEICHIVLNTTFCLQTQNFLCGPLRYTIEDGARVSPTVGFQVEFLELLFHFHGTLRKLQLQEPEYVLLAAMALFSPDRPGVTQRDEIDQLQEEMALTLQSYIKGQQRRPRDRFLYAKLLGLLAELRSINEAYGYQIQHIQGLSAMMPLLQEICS
Method in brief: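 Antagonist mode used CITCO at a final 50 nM to activate CAR in human hepatoma HepG2 cells carrying stable hCAR and a 2.2 kb CYP2B6 promoter-luciferase construct. Compounds were tested at 15 concentrations over 24 h, with luminescence as the end point.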

[4] = target: Nuclear receptor subfamily 1 group I member 3 (Homo sapiens) (UniProt Q14994); experiment: qHTS assay to identify small molecule agonists of the constitutive androstane receptor (CAR) signaling pathway (AID 1224839); note: nearly all actives have a fitted effect of over 15% in size; note: potency is the fitted concentration of half-maximal effect
Method in brief: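 A 15-concentration quantitative screen uses HepG2 cells co-transfected stably with human CAR and CYP2B6-2.2kb reporter. Treatment lasts 24 h with 0.75 uM PK11195 final present; ONE-Glo luminescence is the signal.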

[5] = qHTS assay to identify small molecule antagonists of the estrogen related receptor signaling pathway with the pleiotropic PPARgamma coactivator (PGC) from Tox21 10K library - cell viability counter screen (AID 1224840; active = well fitted cell-killing curve with a large enough effect in the repeat runs, not every such curve was filed as active; note: nearly all actives have a fitted effect of over 40% in size)
Method in brief: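 Multiplexed viability counter screen in the PGC/ERR cell line: cells treated with DMSO-dissolved compounds for 17.5 hours at 37 C, then viability measured as CellTiter-Fluor fluorescence.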

[6] = target: Thyrotropin receptor (Homo sapiens) (UniProt P16473); experiment: qHTS assay to identify small molecule agonists of the thyroid stimulating hormone receptor (TSHR) signaling pathway (AID 1224843; calls by dose curve; note: nearly all actives have a fitted effect of over 45% in size)
Sequence of Thyrotropin receptor (Homo sapiens) (P16473 whole entry, looked up): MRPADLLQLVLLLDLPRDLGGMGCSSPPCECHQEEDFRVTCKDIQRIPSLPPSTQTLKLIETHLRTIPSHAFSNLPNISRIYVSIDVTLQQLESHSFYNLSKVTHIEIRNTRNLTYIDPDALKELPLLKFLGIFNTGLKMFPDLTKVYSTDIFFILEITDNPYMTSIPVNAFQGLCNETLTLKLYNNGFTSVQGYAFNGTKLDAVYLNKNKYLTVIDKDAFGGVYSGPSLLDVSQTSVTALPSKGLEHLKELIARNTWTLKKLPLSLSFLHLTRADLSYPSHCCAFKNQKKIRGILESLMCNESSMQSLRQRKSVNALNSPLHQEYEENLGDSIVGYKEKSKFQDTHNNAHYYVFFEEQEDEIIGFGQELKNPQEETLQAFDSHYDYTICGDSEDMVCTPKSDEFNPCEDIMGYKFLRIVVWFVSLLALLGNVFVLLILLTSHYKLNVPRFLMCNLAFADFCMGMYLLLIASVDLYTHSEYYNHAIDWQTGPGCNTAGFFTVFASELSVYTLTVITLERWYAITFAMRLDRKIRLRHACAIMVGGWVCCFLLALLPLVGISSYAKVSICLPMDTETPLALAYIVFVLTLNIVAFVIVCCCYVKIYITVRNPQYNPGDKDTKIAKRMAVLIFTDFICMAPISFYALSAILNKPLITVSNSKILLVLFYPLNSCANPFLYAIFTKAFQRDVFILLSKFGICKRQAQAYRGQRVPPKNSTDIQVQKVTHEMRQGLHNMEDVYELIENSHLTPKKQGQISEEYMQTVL
Method in brief: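 A cell-based cAMP HTRF format was run in TSHR-transfected HEK293 cells, 800 per well. Treatment: 30 min, room temperature. Detection: 1 h with labelled cAMP and anti-cAMP cryptate. Concentration-response over 15 points, three replicates.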

[7] = qHTS assay to identify small molecule agonists of the hypoxia (HIF-1) signaling pathway - cell viability counter screen (AID 1224844; calls by dose curve; note: nearly all actives have a fitted effect of over 50% in size)
Method in brief: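 Cytotoxicity was measured in parallel with the HRE-driven beta-lactamase readout: after 17 hrs of compound exposure at 37C, HRE-bla ME-180 cells received CellTiter-Glo and luminescence was recorded 30 min later.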

[8] = qHTS assay to identify small molecule agonists of H2AX (AID 1224845; active = well fitted activation curve with a large enough effect in the signal ratio in the repeat runs, not every such curve was filed as active; the % refers to the signal ratio)
Method in brief: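 Phospho-H2AX Ser139 measured by HTRF (ex 320 nm; em 665 and 620 nm) after 24 hr antibody incubation. Compounds, 15 concentrations, 0.76% DMSO, were applied to CHO-K1 cells for 3hr at 37C before lysis.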

[9] = qHTS assay to identify small molecule agonists of the hypoxia (HIF-1) signaling pathway (AID 1224846; active = well fitted activation curve with a large enough effect in the signal ratio in the repeat runs, not every such curve was filed as active; the % refers to the signal ratio)
Method in brief: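 Compounds from the Tox21 10K library, dissolved in DMSO, are tested for induction of a hypoxia response element–controlled beta-lactamase reporter in ME-180 cells. Exposure lasts 17 hrs at 37C after a 5 hr settling period, followed by CCF4-AM FRET substrate.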

[10] = qHTS RealTime-Glo MT Cell Viability Assay in HepG2 cells - 24 hour (AID 1224867); note: nearly all actives have a fitted effect of over 50% in size
Method in brief: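 Cells + NanoLuc/prosubstrate dispensed (600 cells/well) → 5 h at 37 C/5% CO2 → compounds in DMSO transferred → 40 h incubation at 37 C, luminescence read at 0, 8, 16, 24, 32, 40 h.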

[11] = qHTS RealTime-Glo MT Cell Viability Assay in HEK293 cells - 32 hour (AID 1224868); note: nearly all actives have a fitted effect of over 50% in size; note: potency is the fitted concentration of half-maximal effect
Method in brief: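 Tox21 10K qHTS, HEK293, 600 cells/well, RealTime-Glo reagent co-dispensed with cells; 5 h preincubation, compound by pintool, 37 C, luminescence at 0–40 h.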

[12] = A CellTox Green Cytotoxicity Assay to monitor cytotoxicity in HEK293 cells - 0 hour (AID 1224869); note: nearly all actives have a fitted effect of over 50% in size
Method in brief: (§1)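 Cells (HEK293, 600/well) and dye reagent are dispensed together. After 5 h at 37 C, 23 nL compound is pinned in. Plates stay at 37 C for 40 h with fluorescence read at 0h, 8h, 16h, 24h, 32h and 40h.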

[13] = qHTS RealTime-Glo MT Cell Viability Assay in HepG2 cells - 40 hour (AID 1224870); note: nearly all actives have a fitted effect of over 50% in size
Method in brief: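 Real-time viability: cells seeded at 600 per well together with NanoLuc and cell-permeant prosubstrate, compounds added after 5 h incubation. Luminescence tracked at 0, 8, 16, 24, 32 and 40 h of exposure.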

[14] = target: Luciferin 4-monooxygenase (Photinus pyralis) (UniProt P08659); experiment: qHTS assay to identify small molecule inhibitors of firefly luciferase (AID 1224835); note: nearly all actives have a fitted effect of over 25% in size; note: potency is the fitted concentration of half-maximal effect
Sequence of Luciferin 4-monooxygenase (Photinus pyralis) (P08659 whole entry, looked up): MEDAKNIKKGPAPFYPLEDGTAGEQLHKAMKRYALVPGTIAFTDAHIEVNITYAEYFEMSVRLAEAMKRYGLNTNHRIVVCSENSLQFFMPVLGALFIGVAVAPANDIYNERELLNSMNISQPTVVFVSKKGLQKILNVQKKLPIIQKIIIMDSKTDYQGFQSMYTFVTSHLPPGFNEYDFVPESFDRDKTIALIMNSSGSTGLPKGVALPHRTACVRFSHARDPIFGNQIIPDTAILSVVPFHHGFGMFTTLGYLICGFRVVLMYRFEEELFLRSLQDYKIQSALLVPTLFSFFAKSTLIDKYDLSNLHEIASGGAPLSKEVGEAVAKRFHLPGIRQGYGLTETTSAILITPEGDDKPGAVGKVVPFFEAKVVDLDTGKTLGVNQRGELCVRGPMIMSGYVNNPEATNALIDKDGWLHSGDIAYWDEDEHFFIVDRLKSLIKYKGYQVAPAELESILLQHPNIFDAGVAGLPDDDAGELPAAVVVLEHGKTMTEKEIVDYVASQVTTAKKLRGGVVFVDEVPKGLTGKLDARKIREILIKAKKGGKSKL
Method in brief: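 Inhibition of purified Photinus luciferase is measured by luminescence. Substrate levels (D-luciferin, ATP) sit at their KM values. Each compound is tested in a concentration series.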

[15] = A CellTox Green Cytotoxicity Assay to monitor cytotoxicity in HEK293 cells - 40 hour (AID 1224871); note: nearly all actives have a fitted effect of over 45% in size
Method in brief: as §1

[16] = qHTS assay to identify small molecule antagonists of the estrogen related receptor signaling pathway with the pleiotropic PPARgamma coactivator (PGC) from Tox21 10K library (AID 1224841; call rule not given here; note: potency is the fitted concentration of half-maximal effect)
Method in brief: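 Steps: plate 2,000 PGC/ERR cells per well; incubate 6 h at 37 C with 5% CO2; transfer compounds from DMSO stocks by pin tool; incubate 18 h at 37 C; add One-Glo; measure luminescence 30 min later.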

[17] = qHTS assay to identify small molecule agonists of the estrogen related receptor signaling pathway with the pleiotropic PPARgamma coactivator (PGC) from Tox21 10K library (AID 1224842); note: nearly all actives have a fitted effect of over 15% in size
Method in brief: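 Luminescence from One-Glo (30 min, room temperature) measured after PGC/ERR cells had 18 h at 37 C with pinned compound (23 nL in DMSO). Cells had been seeded at 2,000 per well and pre-incubated 6 h.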

[18] = qHTS assay to identify small molecule agonists of H2AX - cell viability counter screen (AID 1224847; calls by dose curve; note: top concentration of the series differs between compounds; nearly all actives have a fitted effect of over 30% in size)
Method in brief: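 We seed wild-type CHO-K1 cells overnight, treat them for 3 hr at 37C with compounds in 15-concentration series, and quantify remaining viability by CellTiter-Glo luminescence.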

[19] = qHTS assay to identify small molecule antagonists of the estrogen related receptor (ERR) signaling pathway from Tox21 library (AID 1224848); note: nearly all actives have a fitted effect of over 50% in size; note: potency is the fitted concentration of half-maximal effect
Method in brief: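 ERR cell line, 2,000 cells/well. 6 h settle, then compound (DMSO) added; 18 h at 37 C; ONE-Glo luminescence after 30 min RT.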

[20] = qHTS assay to identify small molecule agonists of the estrogen related receptor (ERR) signaling pathway from Tox21 library (AID 1224849; calls by dose curve; note: nearly all actives have a fitted effect of over 15% in size); conditions: ERR reporter cell line, ONE-Glo luciferase, 18 h; at 92.4 µM (top of the series) unless noted
Method in brief: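 Cells carrying the ERR reporter were plated and allowed to settle for 6 h, exposed to library compounds for 18 h at 37 C, then lysed with ONE-Glo and luminescence measured.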

Row | SMILES | Potency [1] | Potency [2] | Potency [3] | Potency [4] | Potency [5] | Potency [6] | Potency [7] | Potency [8] | outcome [9] | outcome [10] | Potency [11] | Potency [12] | Potency [13] | Potency [14] | Potency [15] | Potency [16] | Potency [17] | Potency [18] | Potency [19] | activity change, positive = activation [20]
1 | COc1ccc(C(=O)Nc2ccccc2)cc1[N+](=O)[O-] | inactive | inactive | inactive | 30.9 µM (active) | inactive | inactive | inactive | inactive | inactive | inactive | 24.7 µM (active) | inactive | inactive | – | – | – | – | – | – | –
2 | Clc1ccccc1-c1nc(-c2ccncc2)no1 | inactive | – | – | 10.6 µM (active) | inactive | inactive | – | inactive | – | inactive | – | inactive | – | 2.75 µM (active) | inactive | – | – | – | – | –
3 | CC/C=C\CCO | inactive | – | – | – | inactive | – | inactive | inactive | inactive | inactive | – | inactive | inactive | inactive | – | inactive | inactive | inactive | inactive | 0.448%
4 | Clc1nc2ccccc2nc1Cl | inactive | – | – | – | inactive | inactive | inactive | inactive | inactive | inactive | – | inactive | inactive | inactive | inactive | – | – | – | – | –
5 | Nc1cccc2c(=O)[nH][nH]c(=O)c12 | inactive | inactive | inactive | inactive | inactive | – | inactive | – | – | inactive | inactive | inactive | inactive | – | inactive | 61.4 µM (active) | inactive | – | 48.8 µM (active) | -53.6%
6 | CCC(=O)O[C@]1(C(=O)COC)[C@@H](C)C[C@H]2[C@@H]3CCC4=CC(=O)C=C[C@]4(C)C3(F)[C@@H](O)C[C@@]21C (stereo partly drawn) | inactive | inactive | inactive | inactive | inactive | inactive | – | – | inactive | inactive | inactive | inactive | inactive | – | inactive | inactive | inactive | inactive | inactive | -12.4% [at 42.5 µM]
7 | O=C1OC(=O)C2CC=CCC12 (stereo not drawn) | inactive | inactive | inactive | inactive | inactive | – | inactive | inactive | inactive | inactive | inactive | inactive | – | – | – | – | – | inactive | – | –
8 | CC(=O)c1ccc(Cl)c(Cl)c1Cl | inactive | inactive | inactive | inactive | inactive | inactive | inactive | inactive | inactive | inactive | inactive | inactive | inactive | – | – | – | – | inactive | – | –
9 | C=CC(C)(O)CC/C=C(/C)CCC=C(C)C (stereo not drawn) | inactive | – | – | – | – | – | inactive | inactive | – | inactive | inactive | inactive | inactive | inactive | inactive | – | – | inactive | – | –
10 | CCCCCCC/C=C/C=O | inactive | inactive | inactive | inactive | inactive | inactive | inactive | inactive | inactive | – | inactive | inactive | inactive | – | inactive | – | – | – | – | –
